The record followed here is PubChem BioAssay (NCATS).

The target in assay [1] is Lysosomal acid glucosylceramidase (Homo sapiens) (UniProt P04062). In words: Glucocerebrosidase-p2 (AID 348; in the data active means potency below about 10 µM; further: potency means the concentration at half of the fitted maximal effect). Conditions: purified GBA, blue fluorogenic substrate, 40 min. A digest of the protocol:
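Normal human glucocerebrosidase (0.2 nM) with blue fluorogenic substrate (80 uM final) in citrate/phosphate pH 5.9 with 10mM sodium taurocholate, 0.01% tween-20; 40 min RT, NaOH/glycine stop; fluorescence Ex 365/Em 440; AC50 from a titration from 0.6 nM upwards.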

Assay [2] in a line: AP1 Signaling Pathway (AID 357).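 Further: ME-180 reporter cells stimulated with EGF at its EC50 level; on the % scale 0 is the no-effect control and ±100 the full control effect.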 Conditions: ME-180 AP-1-bla reporter, EGF-induced, beta-lactamase ratio, 5 h; at 7.69 µM (top of the series) unless noted. Summed up:
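Beta-lactamase reporter under AP-1 response element, ME-180 background. Stimulus: EC50 EGF. Compound exposure 5 h, 37 °C. Detection: CCF4, 2.5 h RT, 460/530 nm. Values: AC50 from titration.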

Assay [3] in a line: NFAT Signaling Pathway (AID 444).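 Further: carbachol stimulus at about its EC50 of 1 µM final; on the % scale 0 is the no-effect control and ±100 the full control effect.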 As to conditions: Jurkat NFAT-bla M1, carbachol, beta-lactamase ratio, 5 h; at 7.69 µM (top of the series) unless noted. Summed up:
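Jurkat cells carrying an NFAT-driven β-lactamase reporter and co-transfected muscarinic M1 receptor were treated with compound plus carbachol (1 uM final, an EC50 level) for 5 h at 37 °C. CCF4 loading followed for 1 h at RT; 460/530 nm ratio gave %activity.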

The nature of assay [4]: Stat Signaling Pathway (AID 446).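 Further: ME-180 cervical cancer cells given 40 pM IL-6 alongside compound; SIE-controlled beta-lactamase reporter measured as 460/530 nm FRET emission ratio; on the % scale 0 is the no-effect control and ±100 the full control effect.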 Conditions: ME-180 (cervical carcinoma) SIE beta-lactamase reporter, IL-6 stimulated, 5 h; at 7.69 µM (top of the series) unless noted. Summed up: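 Emission at 460 and 530 nm (excitation 405 nm) reports SIE-controlled beta-lactamase in ME-180 cells. Cells received compound with 40 pM IL-6 for 5 hrs at 37 C; data scaled between 300 pM IL-6 and 125 nM JAK-inhibitor controls.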

The target in assay [5] is Glucocorticoid receptor (Homo sapiens) (UniProt P04150). In words: GR-EFC Redistribution (AID 451; calls by dose curve; further: potency means the concentration at half of the fitted maximal effect). Conditions: CHO-K1 GR-EFC translocation, beta-gal luminescence, 2 h. A digest of the protocol: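 CHO-K1 cells stably expressing nuclear-localized β-gal enzyme acceptor and GR fused C-terminally to the enzyme donor fragment; ligand-driven nuclear translocation restores β-gal by complementation. Compounds titrated up to 46 uM final, 2 h at 37 °C; luminescence read.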
Glucocorticoid receptor (Homo sapiens), sequence (P04150 whole entry, looked up, the tested form may be a part): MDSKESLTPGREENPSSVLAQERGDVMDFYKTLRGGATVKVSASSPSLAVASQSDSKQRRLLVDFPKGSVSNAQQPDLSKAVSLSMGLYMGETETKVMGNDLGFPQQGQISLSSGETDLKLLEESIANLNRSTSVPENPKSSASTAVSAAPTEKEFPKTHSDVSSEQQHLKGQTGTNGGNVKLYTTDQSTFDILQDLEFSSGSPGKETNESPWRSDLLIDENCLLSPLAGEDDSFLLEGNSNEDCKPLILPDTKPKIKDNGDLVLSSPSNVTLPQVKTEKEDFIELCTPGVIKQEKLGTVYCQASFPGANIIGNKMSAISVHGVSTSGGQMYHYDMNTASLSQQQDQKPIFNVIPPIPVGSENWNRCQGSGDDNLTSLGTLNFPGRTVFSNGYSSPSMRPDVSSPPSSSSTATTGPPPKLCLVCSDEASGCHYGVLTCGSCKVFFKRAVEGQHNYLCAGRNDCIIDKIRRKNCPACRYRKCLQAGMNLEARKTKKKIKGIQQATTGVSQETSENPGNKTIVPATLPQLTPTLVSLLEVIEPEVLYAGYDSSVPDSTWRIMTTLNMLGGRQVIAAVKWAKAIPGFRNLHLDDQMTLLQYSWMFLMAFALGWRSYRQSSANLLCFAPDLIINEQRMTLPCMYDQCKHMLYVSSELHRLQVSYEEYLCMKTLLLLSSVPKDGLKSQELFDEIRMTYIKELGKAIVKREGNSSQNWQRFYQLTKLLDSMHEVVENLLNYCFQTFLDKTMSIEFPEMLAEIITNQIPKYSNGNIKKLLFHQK

The target in assay [6] is Mitogen-activated protein kinase 10 (Mus musculus) (UniProt Q61831). Briefly: JNK3 AlphaScreen Assay (AID 530).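 Further: kinase came from lysate of stimulated human HepG2 cells; on the % scale 0 is the no-effect control and ±100 the full control effect.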 Conditions: JNK3 lysate, c-Jun phosphorylation; series mostly up to 57.1 µM. A digest of the protocol: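 Biotinylated GST-cJun(1-79) served as substrate for JNK3 in HepG2 lysates stimulated with IL-1beta and TNF-alpha. ATP was 10 uM final, pH 7.6. Ser73 phosphorylation was quantified by AlphaScreen (680 nm excitation).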
(In general: In Alpha technology, singlet oxygen from a donor bead excites a nearby acceptor bead.)

Assay [7] addresses 3',5'-cyclic-AMP phosphodiesterase 4B (Homo sapiens) (UniProt Q07343). Briefly: qHTS Assay for Inhibitors of PDE-IV (AID 607; active means well fitted activation curve with a large enough effect in the main read-out, with a control signal flat, not every such curve was filed as active; further: % of control where 0% means no effect). Conditions: HEK293 ACTOne CNG channel cells, membrane potential fluorescence; series mostly up to 22.9 µM. Summed up: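 The readout is membrane depolarisation from a cAMP-sensing CNG channel, detected with a potential dye at ex 535/em 590. Cells were HEK293-derived (endogenous PDE-IV) at 1000 cells/well, titrated up to 22.9 uM final.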
(In general: In qHTS, concentration-response curves come from the screen itself.)

Assay [8] concerns the target Glucocorticoid receptor (Homo sapiens) (UniProt P04150). In words: GR-GFP Redistribution (AID 450;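 active means compounds whose dose series gives a full or clear partial fitted curve of increased nuclear translocation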; further: potency means the concentration at half of the fitted maximal effect). Conditions: U2OS GR-GFP nuclear translocation, laser cytometry, 2 h.
The target of assay [9] is Cytochrome P450 1A2 (Homo sapiens) (UniProt P05177). Briefly: p450-cyp1a2 (AID 410; calls by dose curve; further: potency means the concentration at half of the fitted maximal effect;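 on activity change, negative = inhibition: -100% = full effect of reference inhibitor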). Conditions: recombinant CYP1A2, luciferin-ME demethylation, luminescence; series mostly up to 11.4 µM. A digest of the protocol: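 20nM CYP1A2, 100uM Luciferin-ME (=Km), 100mM KPO4; cpd 10 min RT; +NADPH regen, 60 min RT; stop/detect 20 min; luminescence. Normalized to furafylline 57 uM = full inhibition.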
Cytochrome P450 1A2 (Homo sapiens), sequence (P05177 whole entry, looked up): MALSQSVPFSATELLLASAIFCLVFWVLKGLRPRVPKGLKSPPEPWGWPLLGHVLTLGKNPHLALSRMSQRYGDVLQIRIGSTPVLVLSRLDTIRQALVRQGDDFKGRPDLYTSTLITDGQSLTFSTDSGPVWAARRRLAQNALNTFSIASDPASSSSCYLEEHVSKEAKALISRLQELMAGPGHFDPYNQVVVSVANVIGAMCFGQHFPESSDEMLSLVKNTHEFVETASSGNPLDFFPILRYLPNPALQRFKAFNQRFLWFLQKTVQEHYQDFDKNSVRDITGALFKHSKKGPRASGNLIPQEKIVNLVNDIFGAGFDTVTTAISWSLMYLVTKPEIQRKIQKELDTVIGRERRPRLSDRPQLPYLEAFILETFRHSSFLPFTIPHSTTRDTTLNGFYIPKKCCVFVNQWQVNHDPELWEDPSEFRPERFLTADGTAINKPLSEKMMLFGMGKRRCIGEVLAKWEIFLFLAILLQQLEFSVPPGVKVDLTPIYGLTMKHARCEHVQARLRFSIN

For assay [10], the target named is Cytochrome P450 2C19 (Homo sapiens) (UniProt P33261). In words: qHTS Assay for Inhibitors and Substrates of Cytochrome P450 2C19 (AID 899; active means well fitted inhibition curve with a large enough effect; further: potency means the concentration at half of the fitted maximal effect; nearly all actives have a fitted effect of over 60% in size). As to conditions: recombinant CYP2C19, luciferin-H EGE luminescence; series mostly up to 11.4 µM. Summed up: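 NADPH-dependent conversion of Luciferin-H EGE (10uM, at KM) by 5nM enzyme in 50mM KPO4, 60 min at 37C following 10 min compound preincubation. Stopped with luciferin detection buffer; luminescence read after 20 min.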
Cytochrome P450 2C19 (Homo sapiens), sequence (P33261 whole entry, looked up): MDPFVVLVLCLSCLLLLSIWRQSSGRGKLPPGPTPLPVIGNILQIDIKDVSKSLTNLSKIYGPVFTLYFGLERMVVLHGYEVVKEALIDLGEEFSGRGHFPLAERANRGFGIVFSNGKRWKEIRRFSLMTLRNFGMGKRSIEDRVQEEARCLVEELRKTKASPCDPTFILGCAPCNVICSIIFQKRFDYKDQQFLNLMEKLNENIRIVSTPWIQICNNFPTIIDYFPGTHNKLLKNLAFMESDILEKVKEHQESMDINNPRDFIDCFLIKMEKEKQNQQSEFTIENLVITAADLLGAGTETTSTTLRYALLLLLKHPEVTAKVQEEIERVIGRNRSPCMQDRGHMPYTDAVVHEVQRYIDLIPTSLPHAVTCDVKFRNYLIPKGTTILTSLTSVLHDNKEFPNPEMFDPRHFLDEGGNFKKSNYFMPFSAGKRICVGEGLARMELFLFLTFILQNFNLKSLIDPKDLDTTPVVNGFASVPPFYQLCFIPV

Unmarked numbers belong to inactive results. Results filed as inconclusive are left out. The source made the active and inactive calls. Unless noted, the call rests on the fitted dose curve; in most records, active means well fitted curve in either direction with a large enough effect (not every such curve was filed as active); inconclusive means small, poorly fitted or top-dose-only effect, or another doubt; inactive means flat fitted curve, though single readings scatter.

Lysosomal acid glucosylceramidase (Homo sapiens), sequence (P04062 whole entry, looked up): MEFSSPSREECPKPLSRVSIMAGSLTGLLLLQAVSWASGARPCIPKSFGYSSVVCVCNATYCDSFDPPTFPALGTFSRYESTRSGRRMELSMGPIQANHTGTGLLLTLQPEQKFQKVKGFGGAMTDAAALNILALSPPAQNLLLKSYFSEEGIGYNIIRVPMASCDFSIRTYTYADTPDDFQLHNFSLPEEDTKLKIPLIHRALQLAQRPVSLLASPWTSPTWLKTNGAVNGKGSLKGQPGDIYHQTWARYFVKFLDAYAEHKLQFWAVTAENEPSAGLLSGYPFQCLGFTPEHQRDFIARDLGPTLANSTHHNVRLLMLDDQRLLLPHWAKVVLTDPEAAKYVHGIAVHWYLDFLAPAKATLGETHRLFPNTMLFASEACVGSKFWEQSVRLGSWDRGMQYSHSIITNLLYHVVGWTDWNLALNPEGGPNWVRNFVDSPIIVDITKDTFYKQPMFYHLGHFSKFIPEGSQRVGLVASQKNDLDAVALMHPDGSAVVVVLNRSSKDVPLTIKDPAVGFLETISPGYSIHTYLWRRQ
3',5'-cyclic-AMP phosphodiesterase 4B (Homo sapiens), sequence (Q07343 whole entry, looked up): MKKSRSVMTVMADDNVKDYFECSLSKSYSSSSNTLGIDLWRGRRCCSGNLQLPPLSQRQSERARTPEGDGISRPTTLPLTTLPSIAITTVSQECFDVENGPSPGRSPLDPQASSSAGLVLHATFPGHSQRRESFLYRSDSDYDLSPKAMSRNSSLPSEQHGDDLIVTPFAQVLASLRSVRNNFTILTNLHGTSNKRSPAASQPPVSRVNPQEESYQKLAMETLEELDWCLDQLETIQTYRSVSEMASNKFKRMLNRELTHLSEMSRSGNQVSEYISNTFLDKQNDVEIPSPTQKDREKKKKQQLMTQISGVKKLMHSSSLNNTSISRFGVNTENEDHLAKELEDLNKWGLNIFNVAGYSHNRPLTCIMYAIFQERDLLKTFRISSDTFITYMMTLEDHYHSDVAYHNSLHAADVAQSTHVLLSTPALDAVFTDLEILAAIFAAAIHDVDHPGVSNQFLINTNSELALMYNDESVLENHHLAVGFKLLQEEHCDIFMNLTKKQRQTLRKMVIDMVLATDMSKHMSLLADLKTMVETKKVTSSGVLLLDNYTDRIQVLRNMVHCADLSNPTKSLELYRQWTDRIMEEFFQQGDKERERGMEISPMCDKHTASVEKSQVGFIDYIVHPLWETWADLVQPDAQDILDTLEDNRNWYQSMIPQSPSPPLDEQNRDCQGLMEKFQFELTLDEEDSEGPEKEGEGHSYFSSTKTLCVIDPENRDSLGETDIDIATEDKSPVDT

Turning to `O=C(O)CNC(=O)c1ccc([As](=O)(O)O)cc1`, the Potency in assay [1] is greater than 11.4 µM; in [5], greater than 9.22 µM. The values for the activity change, negative = inhibition in assay [2], in assay [3] and in [6] were 9.68%, 7.56% and 36.2% [at 11.4 µM], respectively. Moreover, the activity, negative = inhibition in [4] was 12.9%. Also, the outcome in [7] was inactive.
For `C[C@@](Br)(C(=O)O)[C@H](Br)C(=O)O`, the values for the Potency in assay [1] and in assay [5] were greater than 11.4 µM and greater than 9.22 µM, respectively. For the same compound, the activity change, negative = inhibition in assay [2] was 3.08%; in assay [3], 17.1%; in assay [6] it was 1.39% [at 11.4 µM]. Moreover, the activity, negative = inhibition in [4] is 8.31%. Besides, the outcome in assay [7] was inactive.
Take `Cc1ccc(S(=O)(=O)O[C@H]2CN3CCC2CC3)cc1`: the Potency in [1] was greater than 11.4 µM; in assay [8], greater than 46 µM; in assay [5], greater than 9.22 µM. Besides, the results for the activity change, negative = inhibition in [2] and in assay [6] were 10.6% and 5.42% [at 11.4 µM], respectively. In addition, the activity, negative = inhibition in assay [4] is -1.72%. Further, the outcome in assay [7] was inactive.
For the compound `C[C@]12CN(CC[N+](C)(C)C)C[C@]1(C)[C@@H]1CC[C@@H]2O1`, the results for the Potency in assay [1] and in assay [8] were 6.39 µM (active) and greater than 46 µM, respectively. For the same compound, the activity change, negative = inhibition in assay [2] is 12.6%; in assay [3], 10.2%. Besides, the activity, negative = inhibition in [4] was -6.86%. For the same compound, the result in assay [7] was inactive.
For `c1ccc(C[N+]23CN4CN(CN(C4)C2)C3)cc1`, the activity change, negative = inhibition in [2] is 0.854%; in assay [9], -10.1% [at 2.29 µM]; in assay [3] it was 6.01%; in assay [6], -2.9% [at 11.4 µM]. Moreover, the activity, negative = inhibition in [4] was 6.74%. Further, the Potency in assay [8] is greater than 46 µM; in [5], greater than 9.22 µM. For the same compound, the compound was called inactive in assay [7].
For `O=C(O)c1cc[c]([Hg][S]c2ncnc3nc[nH]c23)cc1`, the Potency in [1] was 0.146 µM (active); in assay [9], 0.316 µM (active); in [8], greater than 46 µM; in [5], greater than 9.22 µM; in assay [10], 0.631 µM (active). The activity, negative = inhibition in assay [4] is -16.1%. Besides, the activity change, negative = inhibition in assay [6] was 3.39% [at 11.4 µM]. Moreover, the compound was called inactive in assay [7].
With `O=C(O)/C=C\c1ccc[c]([Sb](=[O])([OH])[OH])c1`, the activity change, negative = inhibition was -8.12% in assay [2], -9.5% [at 2.29 µM] in assay [9], 12.6% in assay [3] and 3.13% [at 11.4 µM] in assay [6]. In addition, in assay [4], the activity, negative = inhibition was -20.4%. The results for the Potency in assay [8] and in assay [5] were greater than 46 µM and greater than 9.22 µM, respectively. Also, the outcome in assay [7] was inactive.
`CC[C@@H]1[C@@H]2Cc3ccc(O)cc3[C@@]1(CC)CCN2C`: the Potency in assay [1] is greater than 11.4 µM. In addition, the activity change, negative = inhibition in [2] was -9.39%; in [3], 17.1%; in assay [6] it was 2.22% [at 11.4 µM]. For the same compound, the activity, negative = inhibition in assay [4] was 2.87%. Further, the compound was classed as inactive in [7].
With `O=S(=O)(Nc1nccs1)c1ccc([As](=O)(O)O)cc1`, the Potency in assay [1] was greater than 11.4 µM; in assay [5], greater than 9.22 µM. Also, the results for the activity change, negative = inhibition in [2], in assay [3] and in assay [6] were 4.77%, 8.49% and 2.72% [at 11.4 µM], respectively. Moreover, in assay [4], the activity, negative = inhibition is 10.3%. Further, the result in assay [7] was inactive.
On to `NC1(P(=O)(O)O)CCCCC1`, for which the Potency in assay [1] is greater than 11.4 µM; in [8], greater than 46 µM. The values for the activity change, negative = inhibition in assay [2] and in assay [3] were 11.8% and -8.61%, respectively. Further, in assay [4], the activity, negative = inhibition was 4.3%. Moreover, the call in assay [7] was inactive.
`Cc1ccc(NC(=[OH+])c2cc3ccccc3cc2O)c(C)c1.Cc1ccc(NC(=[OH+])c2cc3ccccc3cc2O)c(C)c1.[Ni]`: the Potency in assay [1] was greater than 11.4 µM; in assay [9], 0.251 µM (active); in assay [8] it was greater than 46 µM; in assay [10] it was 2 µM (active). In [7], the compound was called inactive.
On to `CCc1ccc(CCN2CCCCC2)nc1`, for which the Potency was greater than 11.4 µM in [1], greater than 46 µM in [8] and greater than 9.22 µM in assay [5]. For the same compound, the activity change, negative = inhibition in assay [2] is 15.5%; in assay [3], -21.3%; in [6], 1.06% [at 11.4 µM]. In addition, in assay [7], the call was inactive.
Take `O=C1C[C@@H]2OCC=C3CN4CC[C@]56c7ccccc7N1[C@@H]5[C@@H]2[C@H]3C[C@H]46` (tested in a mixture with another compound): in [1], the Potency was greater than 11.4 µM. The activity change, negative = inhibition was 5.95% in [2] and 1.78% [at 11.4 µM] in assay [6]. Also, the result in [7] was inactive.
As to `C[C@@H]1[C@H]2C=C[C@@H]1[C@@H](c1c3ccc(=O)c(O)c-3oc3c(O)c(O)ccc13)[C@@H]2C(=O)O`, the Potency in [1] is greater than 11.4 µM; in assay [5], greater than 9.22 µM. Further, the activity change, negative = inhibition was -14.3% in assay [2] and 3.07% in assay [3]. The compound was called inactive in [7].
Regarding `Oc1c(Cl)c(Cl)c(Cl)c(Cl)c1Cl` (tested in a mixture with another compound), the results for the Potency in assay [1], in [8] and in assay [5] were greater than 11.4 µM, greater than 46 µM and greater than 9.22 µM, respectively. Moreover, the activity change, negative = inhibition in [2] was -9.55% [middle of 4 runs]; in assay [6], 0.344% [at 11.4 µM] [middle of 4 runs]. For the same compound, the activity, negative = inhibition in assay [4] is -12.9% [middle of 4 runs]. Further, the compound was classed as inactive in assay [7].
